Results published in PubChem BioAssay (NCATS).
Results filed as inconclusive are left out. Activity calls are given as the source filed them. Unless noted, the call rests on the fitted dose curve; in most records, active means well fitted curve in the direction sought with a large enough effect; inconclusive means small, poorly fitted or top-dose-only effect, or another doubt; inactive means no such curve, though single readings can be large; an effect the other way counts as inactive or inconclusive.

Key:
[1] = biological target: Lysosomal acid glucosylceramidase (Homo sapiens) (UniProt P04062); experiment: Glucocerebrosidase-p2 (AID 348; in the data active means potency below about 10 µM; further: potency means the concentration at half of the fitted maximal effect); conditions: purified GBA, blue fluorogenic substrate, 40 min
How it was run: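 Normal human glucocerebrosidase (0.2 nM) with blue fluorogenic substrate (80 uM final) in citrate/phosphate pH 5.9 with 10mM sodium taurocholate, 0.01% tween-20; 40 min RT, NaOH/glycine stop; fluorescence Ex 365/Em 440; AC50 from a titration from 0.6 nM upwards.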

[2] = AP1 Signaling Pathway (AID 357; active means well fitted curve in either direction with a large enough effect, not every such curve was filed as active; further: on the % scale 0 is the no-effect control and ±100 the full control effect); conditions: ME-180 AP-1-bla reporter, EGF-induced, beta-lactamase ratio, 5 h; at 7.69 µM (top of the series) unless noted
How it was run: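 ME-180 cells with beta-lactamase reporter under AP-1 response element, stimulated with EC50 EGF; compounds tested in titration series, 5 h at 37 °C. CCF4 substrate added 2.5 h at room temperature; 460/530 nm emission ratio gave %activity and AC50.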

[3] = biological target: Cytochrome P450 1A2 (Homo sapiens) (UniProt P05177); experiment: p450-cyp1a2 (AID 410; calls by dose curve; further: potency means the concentration at half of the fitted maximal effect); conditions: recombinant CYP1A2, luciferin-ME demethylation, luminescence; series mostly up to 57 µM
How it was run: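 Luminescent demethylation readout: Luciferin-ME (100uM, equal to Km) turned over by 20nM CYP1A2 for 60 min at room temperature after NADPH regeneration addition, following 10 min compound preincubation. Normalization used 57 uM furafylline as full inhibition.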

[4] = NFAT Signaling Pathway (AID 444; active means well fitted curve in either direction with a large enough effect, not every such curve was filed as active;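 further: carbachol stimulus at about its EC50 of 1 µM final; on the % scale 0 is the no-effect control and ±100 the full control effect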); conditions: Jurkat NFAT-bla M1, carbachol, beta-lactamase ratio, 5 h; at 7.69 µM (top of the series) unless noted
How it was run: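 Jurkat cells with NFAT-driven β-lactamase reporter and co-expressed M1 receptor, stimulated with carbachol (final 1 uM, ~EC50), compound titration, 5 h at 37 °C. CCF4 loaded 1 h at RT; 460/530 nm ratio gave %activity and AC50.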

[5] = Stat Signaling Pathway (AID 446; active means well fitted curve in either direction with a large enough effect, not every such curve was filed as active;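 further: ME-180 cervical cancer cells given 40 pM IL-6 alongside compound; SIE-controlled beta-lactamase reporter measured as 460/530 nm FRET emission ratio; on the % scale 0 is the no-effect control and ±100 the full control effect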); conditions: ME-180 SIE beta-lactamase reporter, IL-6 stimulated, 5 h; at 7.69 µM (top of the series) unless noted
How it was run: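 FRET read-out (405 nm excitation, 460/530 nm emission) of a beta-lactamase reporter under a STAT-inducible element in ME-180 cervical carcinoma cells. Cells with compound receive 40 pM IL-6 for 5 h. Values are normalised to AC90 stimulation and AC90 JAK-inhibitor controls.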

[6] = biological target: Glucocorticoid receptor (Homo sapiens) (UniProt P04150); experiment: GR-GFP Redistribution (AID 450;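 active means compounds whose dose series gives a full or clear partial fitted curve of increased nuclear translocation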; further: potency means the concentration at half of the fitted maximal effect); conditions: U2OS GR-GFP nuclear translocation, laser cytometry, 2 h
[7] = biological target: Glucocorticoid receptor (Homo sapiens) (UniProt P04150); experiment: GR-EFC Redistribution (AID 451; calls by dose curve; further: potency means the concentration at half of the fitted maximal effect); conditions: CHO-K1 GR-EFC translocation, beta-gal luminescence, 2 h
How it was run: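 CHO-K1 cells expressing nuclear EA and GR-ED fragments of b-gal; compounds titrated up to 46 uM final, 2 h at 37 C. GR nuclear translocation read as complemented b-gal luminescence after 1 h RT detection.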

[8] = biological target: Mitogen-activated protein kinase 10 (Mus musculus) (UniProt Q61831); experiment: JNK3 AlphaScreen Assay (AID 530; active means well fitted curve in either direction with a large enough effect, not every such curve was filed as active;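 further: kinase came from lysate of stimulated human HepG2 cells; signal reports phosphorylation of biotinylated GST-cJun 1-79 at Ser73 with 10 µM ATP; on the % scale 0 is the no-effect control and ±100 the full control effect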); conditions: JNK3 lysate, c-Jun phosphorylation; series mostly up to 57.1 µM
How it was run: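 Activity was read by AlphaScreen after JNK3-containing HepG2 lysate (cytokine pre-activated) phosphorylated biotinylated GST-cJun with 10 uM ATP at room temperature. Phospho-Ser73 cJun antibody with Protein-A acceptor beads provided detection.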

[9] = biological target: 3',5'-cyclic-AMP phosphodiesterase 4B (Homo sapiens) (UniProt Q07343); experiment: qHTS Assay for Inhibitors of PDE-IV (AID 607; active means well fitted activation curve with a large enough effect in the main read-out, with a control signal flat, not every such curve was filed as active; further: % of control where 0% means no effect); conditions: HEK293 ACTOne CNG channel cells, membrane potential fluorescence; series mostly up to 22.9 µM
How it was run: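 Cell-based read-out of cAMP via a modified cyclic nucleotide-gated channel and membrane potential dye (535/590 nm) in HEK293 cells expressing PDE4 endogenously. Compounds tested up to 22.9 uM final; 100 uM RO 20-1724 reference.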

[10] = biological target: Dual specificity protein kinase CLK4 (Homo sapiens) (UniProt Q9HAZ1); experiment: qHTS Assay for Inhibitors of CDC-like Kinase 4 (ADP-Glo Assay) (AID 1771); conditions: recombinant CLK4, ADP-Glo luminescence; series mostly up to 80 µM; further: nearly all actives have a fitted effect of over 70% in size; further: potency means the concentration at half of the fitted maximal effect
How it was run: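 ADP production was read by ADP-Glo luminescence after residual ATP depletion, following 1 h room-temperature reaction of 25 nM Clk4, 1 uM ATP and 100 uM RS peptide with MgCl2, EGTA, DTT and Triton X-100.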

[11] = biological target: Dual specificity protein kinase CLK4 (Homo sapiens) (UniProt Q9HAZ1); experiment: qHTS Assay for Inhibitors of CDC-like Kinase 4 (ADP-FP Assay) (AID 1795); conditions: Transcreener ADP fluorescence polarization; series mostly up to 50 µM;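 further: recombinant human CLK4 phosphorylating RS repeat peptide at 1 µM ATP; on the % scale 0 is the no-effect control and ±100 the full control effect; nearly all actives have a fitted effect of over 60% in size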
How it was run: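 Recombinant Clk4 (6.25 nM) phosphorylated 100 uM RS repeat peptide with 1 uM ATP in 25 mM Tris pH 7.5, 10 mM MgCl2, 0.5 mM EGTA, 2.5 mM DTT, 0.01% Triton X-100 for 1 h. ADP was detected by Transcreener ADP2 competitive fluorescence polarization after 30 min at room temperature.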

[12] = biological target: Ubiquitin carboxyl-terminal hydrolase 1 (Homo sapiens) (UniProt O94782); experiment: Inhibitors of USP1/UAF1: Pilot qHTS (AID 504865); conditions: purified USP1/UAF1, Ub-rhodamine cleavage fluorescence; series mostly up to 54.9 µM;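 further: rhodamine fluorescence freed from ubiquitin-rhodamine substrate followed over time; top concentration of the series differs between compounds; on the % scale 0 is the no-effect control and ±100 the full control effect; nearly all actives have a fitted effect of over 35% in size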
How it was run: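 USP1/UAF1 complex at 1 nM preincubated 15 min at room temperature with compound, then Ub-Rho substrate added at 150 nM final. Fluorescence (480/540 nm) read kinetically in 50 mM HEPES pH 7.8, 0.5 mM EDTA, 1 mM TCEP, 0.1 mg/ml BSA, 0.01% Tween-20.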

[13] = Primary qHTS for small molecule stabilizers of the endoplasmic reticulum resident proteome: Secreted ER Calcium Modulated Protein (SERCaMP) assay (AID 1508630); conditions: SH-SY5Y GLuc-SERCaMP (Gaussia luciferase released on ER calcium loss) secretion, thapsigargin, luminescence; series mostly up to 38.4 µM; further: on the % scale 0 is the no-effect control and ±100 the full control effect
How it was run: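 The SH-SY5Y reporter protocol was run at 3 concentrations up to 38.3 uM (primary) or 11 concentrations (follow-up): 16 h compound, 100 nM thapsigargin for 4 h, then extracellular luciferase luminescence.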

[14] = biological target: Cytochrome P450 3A4 (Homo sapiens) (UniProt P08684); experiment: qHTS Assay for Inhibitors and Substrates of Cytochrome P450 3A4 (AID 884); conditions: recombinant CYP3A4, Luciferin-PPXE luminescence; series mostly up to 57.1 µM; further: nearly all actives have a fitted effect of over 50% in size; further: potency means the concentration at half of the fitted maximal effect
How it was run: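 Luminescent readout of luciferin produced by CYP3A4 (20 nM) dealkylation of Luciferin-PPXE, 25 uM (its KM). NADPH-driven reaction ran 60 min at RT after 10 min compound preincubation; data scaled to 57 uM ketoconazole as 100% inhibition.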

[15] = biological target: Cytochrome P450 3A4 (Homo sapiens) (UniProt P08684); experiment: qHTS Assay for Activators of Cytochrome P450 3A4 (AID 885); conditions: recombinant CYP3A4, Luciferin-PPXE luminescence, 60 min; series mostly up to 57.1 µM; further: nearly all actives have a fitted effect of over 65% in size
How it was run: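 Luminescent readout of luciferin formed from 25 uM Luciferin-PPXE (KM level) by 20 nM CYP3A4 in 200 mM KPO4, with 60 min NADPH-driven reaction at room temperature after 10 min compound exposure. Ketoconazole (57 uM) defined 100% inhibition.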

[16] = biological target: Dual specificity protein kinase CLK4 (Homo sapiens) (UniProt Q9HAZ1); experiment: qHTS Assay for Inhibitors of CDC-like Kinase 4 (Kinase-Glo Assay) (AID 1770); conditions: recombinant Clk4, Kinase-Glo ATP depletion luminescence; series mostly up to 66.7 µM; further: on the % scale 0 is the no-effect control and ±100 the full control effect; nearly all actives have a fitted effect of over 65% in size
How it was run: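 25 nM Clk4 with 100 uM RS repeat peptide and 1 uM ATP (final) in Tris pH7.5, 10 mM MgCl2, 4.5 h at room temperature. Remaining ATP measured by Kinase-Glo luciferase luminescence.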

[17] = biological target: Cytochrome P450 2C19 (Homo sapiens) (UniProt P33261); experiment: qHTS Assay for Inhibitors and Substrates of Cytochrome P450 2C19 (AID 899); conditions: recombinant CYP2C19, luciferin-H EGE luminescence; series mostly up to 57.1 µM; further: potency means the concentration at half of the fitted maximal effect; nearly all actives have a fitted effect of over 60% in size
How it was run: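 Signal comes from luciferase acting on luciferin released by CYP2C19-mediated hydroxylation of Luciferin-H EGE, 10uM (KM). Assay mix: 5nM enzyme, 50mM KPO4; 60 min at 37C with NADPH regeneration. Data normalized against 57uM ketoconazole.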

[18] = qHTS Assay for Identification of Small Molecule Agonists for Hypoxia Response Element Signaling Pathway (AID 914; active means well fitted activation curve with a large enough effect in the signal ratio, with a control signal flat, not every such curve was filed as active; the % refers to the signal ratio; further: potency means the concentration at half of the fitted maximal effect; on activation: % of control where 0% means no effect); conditions: ME-180 (cervical carcinoma) HRE-bla reporter, beta-lactamase ratio, CoCl2, 17 h; activation: stronger effect = higher value
How it was run: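 Positive modulation of EC50 CoCl2-induced hypoxia response element signaling is measured in ME-180 cells with a beta-lactamase reporter. Compounds are titrated, incubation runs 17 hours, and %Activity derives from the blue/green ratio.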

Chain of Lysosomal acid glucosylceramidase (Homo sapiens) (P04062 whole entry, looked up): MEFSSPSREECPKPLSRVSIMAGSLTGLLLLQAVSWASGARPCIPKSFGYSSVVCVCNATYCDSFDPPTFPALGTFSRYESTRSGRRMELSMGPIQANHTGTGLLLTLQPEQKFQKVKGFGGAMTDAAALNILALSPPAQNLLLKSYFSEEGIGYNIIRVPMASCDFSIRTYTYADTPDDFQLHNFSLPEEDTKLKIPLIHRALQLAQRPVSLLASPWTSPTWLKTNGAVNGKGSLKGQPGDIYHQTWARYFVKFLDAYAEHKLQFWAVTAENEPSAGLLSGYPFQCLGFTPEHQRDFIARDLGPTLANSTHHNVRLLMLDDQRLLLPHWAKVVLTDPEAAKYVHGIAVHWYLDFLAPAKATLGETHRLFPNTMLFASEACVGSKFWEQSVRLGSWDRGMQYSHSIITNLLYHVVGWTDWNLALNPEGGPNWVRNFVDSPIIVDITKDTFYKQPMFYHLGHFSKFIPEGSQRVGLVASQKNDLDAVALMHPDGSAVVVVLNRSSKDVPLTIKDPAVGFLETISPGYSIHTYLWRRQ
Chain of Cytochrome P450 3A4 (Homo sapiens) (P08684 whole entry, looked up): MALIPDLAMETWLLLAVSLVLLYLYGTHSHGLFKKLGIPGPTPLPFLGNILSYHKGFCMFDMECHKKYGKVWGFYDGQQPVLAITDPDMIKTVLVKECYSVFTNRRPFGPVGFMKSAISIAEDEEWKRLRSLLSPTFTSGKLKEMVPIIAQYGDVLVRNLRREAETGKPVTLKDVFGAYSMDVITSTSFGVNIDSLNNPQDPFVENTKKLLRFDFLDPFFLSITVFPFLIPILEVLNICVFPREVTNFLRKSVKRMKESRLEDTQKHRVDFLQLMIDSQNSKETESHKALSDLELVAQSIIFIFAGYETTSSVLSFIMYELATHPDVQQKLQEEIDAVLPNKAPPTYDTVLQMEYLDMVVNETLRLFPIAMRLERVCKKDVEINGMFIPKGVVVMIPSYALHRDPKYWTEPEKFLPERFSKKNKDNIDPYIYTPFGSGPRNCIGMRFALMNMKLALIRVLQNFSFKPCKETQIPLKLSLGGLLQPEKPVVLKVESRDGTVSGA
Chain of Glucocorticoid receptor (Homo sapiens) (P04150 whole entry, looked up, the tested form may be a part): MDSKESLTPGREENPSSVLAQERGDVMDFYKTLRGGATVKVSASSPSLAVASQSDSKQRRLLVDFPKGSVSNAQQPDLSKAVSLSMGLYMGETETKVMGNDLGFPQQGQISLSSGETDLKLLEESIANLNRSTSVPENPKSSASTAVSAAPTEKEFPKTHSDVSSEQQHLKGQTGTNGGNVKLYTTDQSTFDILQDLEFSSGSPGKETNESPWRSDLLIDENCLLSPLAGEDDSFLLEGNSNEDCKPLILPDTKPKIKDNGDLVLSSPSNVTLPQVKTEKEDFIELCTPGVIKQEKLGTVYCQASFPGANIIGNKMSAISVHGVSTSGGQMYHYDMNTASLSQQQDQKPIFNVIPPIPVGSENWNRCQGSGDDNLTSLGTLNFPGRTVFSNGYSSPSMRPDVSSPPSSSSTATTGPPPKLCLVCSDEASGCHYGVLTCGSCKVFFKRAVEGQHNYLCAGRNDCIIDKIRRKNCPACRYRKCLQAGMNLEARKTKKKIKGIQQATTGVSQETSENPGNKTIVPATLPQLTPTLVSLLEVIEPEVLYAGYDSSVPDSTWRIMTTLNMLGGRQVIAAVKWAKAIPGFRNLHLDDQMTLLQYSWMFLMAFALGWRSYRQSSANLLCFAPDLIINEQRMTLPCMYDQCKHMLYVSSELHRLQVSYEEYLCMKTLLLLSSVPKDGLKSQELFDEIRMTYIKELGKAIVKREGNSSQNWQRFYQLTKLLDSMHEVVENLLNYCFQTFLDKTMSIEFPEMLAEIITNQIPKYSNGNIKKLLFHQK
Chain of Ubiquitin carboxyl-terminal hydrolase 1 (Homo sapiens) (O94782 whole entry, looked up): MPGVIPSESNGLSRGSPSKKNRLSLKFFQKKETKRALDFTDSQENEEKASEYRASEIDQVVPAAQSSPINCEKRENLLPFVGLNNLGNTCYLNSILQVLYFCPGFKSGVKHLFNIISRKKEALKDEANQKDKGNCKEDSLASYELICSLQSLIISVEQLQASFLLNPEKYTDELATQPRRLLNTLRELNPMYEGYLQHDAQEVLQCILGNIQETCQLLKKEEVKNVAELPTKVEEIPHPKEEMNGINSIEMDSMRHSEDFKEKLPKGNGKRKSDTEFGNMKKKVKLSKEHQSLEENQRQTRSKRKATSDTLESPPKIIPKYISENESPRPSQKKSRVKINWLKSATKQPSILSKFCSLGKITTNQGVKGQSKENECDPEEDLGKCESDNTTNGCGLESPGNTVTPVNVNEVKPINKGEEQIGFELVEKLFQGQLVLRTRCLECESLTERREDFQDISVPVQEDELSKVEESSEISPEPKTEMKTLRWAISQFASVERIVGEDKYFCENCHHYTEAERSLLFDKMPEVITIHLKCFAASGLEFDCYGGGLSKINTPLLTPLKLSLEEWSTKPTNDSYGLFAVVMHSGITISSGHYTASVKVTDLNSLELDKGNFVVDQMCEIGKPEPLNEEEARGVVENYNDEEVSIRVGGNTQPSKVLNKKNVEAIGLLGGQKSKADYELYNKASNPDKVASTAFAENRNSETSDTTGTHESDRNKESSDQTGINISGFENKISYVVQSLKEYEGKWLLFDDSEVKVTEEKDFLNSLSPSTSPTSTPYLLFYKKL
Chain of Dual specificity protein kinase CLK4 (Homo sapiens) (Q9HAZ1 whole entry, looked up): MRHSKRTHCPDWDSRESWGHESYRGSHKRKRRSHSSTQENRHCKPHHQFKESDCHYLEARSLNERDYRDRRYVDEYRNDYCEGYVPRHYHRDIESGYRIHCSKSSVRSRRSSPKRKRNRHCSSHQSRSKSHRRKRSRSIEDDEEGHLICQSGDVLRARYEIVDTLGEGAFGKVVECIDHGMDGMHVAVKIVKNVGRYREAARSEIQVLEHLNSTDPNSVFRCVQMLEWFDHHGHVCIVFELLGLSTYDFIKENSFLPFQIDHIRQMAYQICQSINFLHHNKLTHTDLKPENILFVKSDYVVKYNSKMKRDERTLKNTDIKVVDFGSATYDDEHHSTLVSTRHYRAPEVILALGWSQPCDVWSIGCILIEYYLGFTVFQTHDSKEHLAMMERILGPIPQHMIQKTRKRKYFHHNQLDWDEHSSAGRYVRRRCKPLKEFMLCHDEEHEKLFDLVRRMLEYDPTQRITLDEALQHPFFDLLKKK
Chain of Cytochrome P450 1A2 (Homo sapiens) (P05177 whole entry, looked up): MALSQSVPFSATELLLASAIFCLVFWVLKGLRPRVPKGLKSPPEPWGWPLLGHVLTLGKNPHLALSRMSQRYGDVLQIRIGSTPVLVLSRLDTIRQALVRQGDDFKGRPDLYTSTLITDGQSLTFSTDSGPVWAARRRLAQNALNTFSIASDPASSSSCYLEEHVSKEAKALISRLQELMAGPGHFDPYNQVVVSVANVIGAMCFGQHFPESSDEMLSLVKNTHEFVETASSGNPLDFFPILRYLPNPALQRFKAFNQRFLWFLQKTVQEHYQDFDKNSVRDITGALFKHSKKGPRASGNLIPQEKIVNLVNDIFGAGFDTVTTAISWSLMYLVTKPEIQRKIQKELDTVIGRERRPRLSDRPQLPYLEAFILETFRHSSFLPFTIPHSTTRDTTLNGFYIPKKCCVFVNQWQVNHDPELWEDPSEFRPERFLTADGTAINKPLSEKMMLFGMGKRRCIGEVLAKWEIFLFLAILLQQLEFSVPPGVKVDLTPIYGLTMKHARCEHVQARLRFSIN
Chain of 3',5'-cyclic-AMP phosphodiesterase 4B (Homo sapiens) (Q07343 whole entry, looked up): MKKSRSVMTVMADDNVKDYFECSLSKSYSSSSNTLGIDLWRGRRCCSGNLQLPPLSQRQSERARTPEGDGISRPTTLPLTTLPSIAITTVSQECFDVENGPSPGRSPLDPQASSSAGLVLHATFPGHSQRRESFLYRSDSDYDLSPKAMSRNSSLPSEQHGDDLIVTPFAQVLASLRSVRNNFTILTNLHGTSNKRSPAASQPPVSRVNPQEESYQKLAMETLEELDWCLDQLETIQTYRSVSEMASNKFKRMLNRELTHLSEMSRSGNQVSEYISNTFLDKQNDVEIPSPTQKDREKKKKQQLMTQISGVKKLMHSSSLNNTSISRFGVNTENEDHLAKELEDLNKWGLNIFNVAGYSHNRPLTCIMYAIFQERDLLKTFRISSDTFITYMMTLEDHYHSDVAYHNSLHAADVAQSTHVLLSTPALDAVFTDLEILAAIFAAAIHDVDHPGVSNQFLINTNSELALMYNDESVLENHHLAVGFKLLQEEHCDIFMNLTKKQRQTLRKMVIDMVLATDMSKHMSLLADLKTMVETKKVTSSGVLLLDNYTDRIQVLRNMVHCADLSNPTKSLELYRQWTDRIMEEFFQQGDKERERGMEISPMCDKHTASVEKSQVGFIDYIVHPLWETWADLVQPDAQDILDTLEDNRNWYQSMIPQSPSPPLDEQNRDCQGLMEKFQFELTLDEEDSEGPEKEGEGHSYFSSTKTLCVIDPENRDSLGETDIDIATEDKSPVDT
Chain of Cytochrome P450 2C19 (Homo sapiens) (P33261 whole entry, looked up): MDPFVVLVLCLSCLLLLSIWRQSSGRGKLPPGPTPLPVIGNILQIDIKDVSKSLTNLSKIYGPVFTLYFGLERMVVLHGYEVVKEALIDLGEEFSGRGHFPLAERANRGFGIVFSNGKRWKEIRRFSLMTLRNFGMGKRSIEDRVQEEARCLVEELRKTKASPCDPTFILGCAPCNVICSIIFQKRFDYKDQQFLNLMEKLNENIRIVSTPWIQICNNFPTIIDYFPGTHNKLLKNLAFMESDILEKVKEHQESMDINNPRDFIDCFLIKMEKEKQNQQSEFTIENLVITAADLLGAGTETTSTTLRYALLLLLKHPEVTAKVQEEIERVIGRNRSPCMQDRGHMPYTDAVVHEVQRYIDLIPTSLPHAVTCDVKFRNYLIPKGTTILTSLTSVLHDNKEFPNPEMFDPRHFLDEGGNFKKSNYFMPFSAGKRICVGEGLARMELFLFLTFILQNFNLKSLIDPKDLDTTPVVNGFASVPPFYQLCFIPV

Clc1ccccc1-c1cc(NCCN2CCOCC2)ncn1
inactive: Potency [1] > 11.4 µM | activity change, negative = inhibition [2] 1.17% | activity change, negative = inhibition [4] -9.62% | activity, negative = inhibition [5] 2.93% | Potency [6] > 46 µM | Potency [7] > 46 µM | Potency [8] | Potency [9] | Potency [10] | Potency [11] | Potency [12] | outcome [13]
active: Potency [3] 31.6 µM

CCNc1ncc2nc(-c3cccs3)c(=O)n(Cc3cccs3)c2n1
inactive: Potency [1] > 11.4 µM | activity change, negative = inhibition [2] 9.95% | Potency [6] > 9.22 µM | Potency [7] > 46 µM | Potency [8] | Potency [10] | Potency [11] | Potency [12] | outcome [13]
active: Potency [3] 1.26 µM | Potency [14] 6.31 µM

Cn1c(=O)c(-c2cc(F)cc(F)c2)nc2cncnc21
active: Potency [3] 0.631 µM
inactive: Potency [1] > 11.4 µM | activity change, negative = inhibition [2] -3.06% | activity change, negative = inhibition [4] 3.39% | activity, negative = inhibition [5] 5.34% | Potency [6] > 9.22 µM | Potency [7] > 46 µM | Potency [8] | Potency [9] | Potency [15] | Potency [10] | Potency [11] | Potency [12] | outcome [13]

CN(C)C(=O)c1ccc(-c2nc(-n3ccnc3)c3ccccc3n2)cc1
active: Potency [3] 20 µM
inactive: activity change, negative = inhibition [4] 2.92% | activity, negative = inhibition [5] 6.8% | Potency [6] > 46 µM | Potency [7] > 46 µM | Potency [8] | Potency [9] | Potency [16] | Potency [12] | outcome [13]

Cc1nc2cnc(N(C)C)nc2n(CCc2ccccc2)c1=O
active: Potency [3] 1.26 µM | Potency [17] 0.631 µM | Potency [10] 35.5 µM
inactive: Potency [1] > 11.4 µM | activity change, negative = inhibition [2] -5.39% | activity change, negative = inhibition [4] -14.5% | Potency [6] > 9.22 µM | Potency [7] > 46 µM | Potency [8] | Potency [15] | activation [18] -12% | Potency [11] | Potency [12] | outcome [13]

Cn1c(=O)c(-c2ccc(F)cc2)nc2cnc(N3CCOCC3)nc21
inactive: Potency [1] > 11.4 µM | activity change, negative = inhibition [2] 14.8% | activity change, negative = inhibition [4] 24.2% | Potency [6] > 9.22 µM | Potency [7] > 46 µM | Potency [8] | Potency [9] | Potency [14] | Potency [10] | Potency [11] | Potency [12] | outcome [13]
active: Potency [3] 2.51 µM | Potency [18] 2.51 µM

COc1ccc(-n2c(=O)c(C)nc3cnc(N4CCOCC4)nc32)cc1
active: Potency [3] 12.6 µM
inactive: Potency [1] > 11.4 µM | activity change, negative = inhibition [2] -10.2% | activity change, negative = inhibition [4] 3.24% | activity, negative = inhibition [5] -6.68% | Potency [6] > 9.22 µM | Potency [7] > 46 µM | Potency [8] | Potency [9] | Potency [15] | Potency [10] | Potency [11] | Potency [12] | outcome [13]

Cc1ccccc1-c1nccc(NCc2cccnc2)n1
inactive: Potency [1] > 11.4 µM | activity change, negative = inhibition [2] 13% | activity change, negative = inhibition [4] 3.23% | activity, negative = inhibition [5] -15.6% | Potency [6] > 46 µM | Potency [7] > 46 µM | Potency [8] | Potency [9] | Potency [15] | Potency [11] | Potency [12] | outcome [13]
active: Potency [3] 0.2 µM | Potency [14] 3.98 µM | Potency [17] 5.01 µM | Potency [10] 28.2 µM

Cc1cnc(CNc2cc(-c3ccccc3C)ncn2)cn1
active: Potency [3] 12.6 µM
inactive: Potency [1] > 11.4 µM | activity change, negative = inhibition [2] -5.18% | activity change, negative = inhibition [4] 14% | activity, negative = inhibition [5] 4.06% | Potency [6] > 46 µM | Potency [7] > 46 µM | Potency [8] | Potency [9] | Potency [14] | Potency [11] | Potency [12] | outcome [13]
